Assay results from the supplement of paper PMC6555819.

The sequences below were run on RXRa DBDmut IVT, anti-RXR (DBD mutation: RXRa K156A/R161A, NR concentration 90 nM) (assay: PBM binding z-score (relative to random genomic background probes); higher = stronger binding; sequences stand for … in GC…GCGATTGACAGCGTAGAATGAAGG).
Method in brief: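 Regression normalization was applied to scanned fluorescence from custom Agilent 4×180K protein-binding microarrays. Before scanning, arrays were incubated 1 h with ligand-free nuclear receptor dimers, and binding was detected with antibodies against each partner (one per run). Binding z-scores use the random background probes as reference.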

Row | Sequence | PBM binding z-score
1 | CCTTACGGGTCACTGCCAGGTTATAGCATTTGGA | 1.46
2 | TCTTGCAGATCAAGCAGGTTAAGAAAGCCTGAGT | 0.253
3 | AGAACGAGGACAATGAGTTGATAGCACGGGTGGC | 1.31
4 | TCGAGTAGGTTAGTCGGGGCATTCACCCAACATA | 0.343
5 | ATATGTAGGTTACATCTGGGTCATTCAGGCTATG | 0.961
6 | CCGAGTAGGTTATTGGGCATTCAGGCAACGGTGA | 0.421
7 | CCTGCTAGGTCAATAGTCAGCTAAAGCAGCTCGC | 1.56
8 | CGTCCAAGGTCAAGGTCAGTTAAAGAGACTCGAA | 3.68
9 | CAAACTAGGTCAAAGGACAAAGTCGAGCCAACCA | 1.7
10 | ACAGGCAGGTGATGAAGGTAACTCAGGCTATCAT | -0.414
11 | CCGTACGGGTCACTGACAGGTTATAGCATTTGGA | 1.07
12 | CCTAGCAGGCCAATCTGGGTCACTCAAGGCTTGA | 0.0731
13 | CAAACTAGGTCAAGGTCAAGGTCGGTTTGTGCCA | 2.79
14 | GTTTACGGGTCAAAGGTTATAGCATGAATAGAAT | 2.06
15 | GCTGCTAGGTCAGGGTGGTCAGCTAACGGGTACG | 0.223
16 | CCAGACAGGTGAGCAGGTAACTCAGCCTCGATTA | -0.0126
17 | TAGCCTAGGCCATTGGGCCAGTATAGTACGCATC | -1.16
18 | GCGACTGGGGCAAAGCAGGTTACGATAAGGTTGG | -0.265
19 | CGTACGAGGGCATGAGTTGATAGCAAATGCCGAT | 2.36
20 | GTACCAAGGTGAATAGGTCCTTGATGAGTAGGCG | -0.522

Row | Sequence | PBM binding z-score
21 | GTCCCAAGGTGAATAGGTCGTTGATGAGTAGGCG | -0.179
22 | GGAACGAGGGAAAAGTTGATAGCATCTGTCGACG | -0.319
23 | TCGAGTAGGTTAGTGGCATTCAGAATGGCGTCGA | 0.0324
24 | CAAACTAGGTCGCGAAAGGTCAAAGTCGAATGAC | 1.98
25 | TCAGACAGATGAAGGTAACTCAGGTACGCAGTCG | 1.34
26 | TAGCCTAGGTCATGGGCCCGTATACCACGCGAAC | -0.133
27 | CGTCCAAGGTCAGGGAGGTCAGTGAATGCCGAGT | 2.48
28 | AGTCAAAGTTCATCTAGGTACCGTAAGATATGCT | 4.67
29 | TCTTATAGGTAAAAGGTGAAAGTCGGTGTGGTAA | 1.69
30 | TCGAGTACGTTAGGGGCATTCAGAATGGCGTCGA | 3.64
31 | ATATCTAGGTAAGACTCAGTTCAGTGAAGAACGC | 0.525
32 | GATACAGGGTCAAGGCCAGAGTCCGCGTATTGAT | 1.91
33 | TCGTATAGGTAAATGCTAGGTGAAAGTCCGATCT | 1.07
34 | TCTTGTAGATCAAGCACGTTAAGAAAGCCTGAGT | 0.721
35 | CCTGCTAGGTCATTGGTCAGCTAAAGCAGCTCGC | 3.02
36 | TTACCAAGGGGAAGGTCGTTGATCCCTCTGTAGA | -0.444
37 | ATACCAAGGTGAACGTGAGGTCGTTGATACTAAC | 1.19
38 | GCTATTAGTTGGAAGGGCAACCGAATGATTCTCG | 0.581
39 | TCTTGTAGATCAAGCAGCTTAAGAAAGCCTGAGT | 0.402
40 | CCGAGTAGGTTATGGGGCGTTCAGGCAACGGTGA | -0.298
